Experimental findings from PubChem BioAssay (NCI) are described below.

The structures appear in SMILES notation. Values joined by “and” are separate entries in the source; they are usually repeats but may differ in a detail not shown here. Equal entries are not always repeated. Compounds without any hit were thinned out: in the full panel of roughly 83,000, 20% have a hit.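 Results are percent growth after 48 hours of single-concentration exposure. 100 means growth as in untreated cells, lower positive values show inhibition; negative values down to -100 show cell death.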 The source holds several records for some structures; these can differ, active in one and inactive in another. Active and inactive are the calls of the source.

The first experiment concerns SK-MEL-28 melanoma. Description: NCI-60 one-dose screen, 48 h (100 = growth as untreated, 0 = no growth, -100 = all killed). As to conditions: 1 µM. The procedure: Growth inhibition of the SK-MEL-28 human tumor cell line is measured as a screen for anti-cancer activity. Cells are grown in 96 well plates and exposed to the test compound for 48 hours. Compounds are tested at a single concentration, which is 10^-5 M for most compounds. The reported endpoint is percent growth (GI% or GIPRCNT), where numbers from 0 - 100% represent growth inhibition, and numbers from -100% - 0 represent cell death. For example, a value of 40 represents 60% growth inhibition. A value of 0 means no net growth occurred over the course of the experiment. A value of -40 indicates 40% of cells at the beginning of the experiment died by the end of the experiment. A value of -100 means all cells are dead at the end of the experiment.
NCI-60 Human Tumor Cell Lines Screen was performed using the standard one-dose NCI protocol, which is described in more detail at https://dtp.cancer.gov/discovery_development/nci-60/default.htm.
Compounds with GIPRCNT values below 10 were considered active. Activity score was based on GIPRCNT using the following formula: […]
Score is 0 for GIPRCNT values of 100 or above, 50 for GIPRCNT values of 0, and 100 for GIPRCNT values of -100.
Take `CNC(=O)c1cc(Oc2ccc(CC(=O)Nc3cc(C(C)(C)C)nn3C)cc2)ccn1`: the growth was 81.7% (inactive).

The same experiment, now with this note: 10 µM.
As for `CC#C[C@]1(O)CC[C@H]2[C@@H]3CCC4=CC(=O)CCC4=C3[C@@H](c3ccc4c(c3)OCO4)C[C@@]21C`, the growth was 108% (inactive).
As for `O=C(O)c1sccc1O`, the growth was 101% (inactive).
Consider `CNC(=O)c1cc(Oc2ccc(CC(=O)Nc3cc(C(C)(C)C)nn3C)cc2)ccn1`, for which the growth is 83.8% (inactive).
The same measure, in the same setting: as for `CC(C)(C)c1cc(NC(=O)Cc2ccc(-c3cnc4cc(-c5cnn(CCN6CCOCC6)c5)ccc4n3)cc2)no1`, the figure is 29.4% (inactive).

The experiment is the same for the next values; noted with them: 10 µM unless noted.
Turning to `Cc1cc(=O)[nH]c(O)c1C#N`, the growth is 98.2% (inactive) and 157% (inactive).
As to `OCCN1CCN(CCCN2c3ccccc3Sc3ccc(Cl)cc32)CC1`, the growth is -33.9% (active) and 56.1% (inactive).
With `Oc1c(Cl)cc(Cl)cc1Sc1cc(Cl)cc(Cl)c1O`, the growth was 58.3% (inactive) and 27.8% (inactive) and 95.3% (inactive).
As for `CCOc1ccc2nc3cc(N)ccc3c(N)c2c1`, the growth is 75.5% (inactive) and 89.8% (inactive).
On to `OC1CCC(Oc2cccc3cnc(Nc4ccc5nc[nH]c5c4)nc23)CC1` (stereo not given), for which the growth is 5.62% (active) and 66.4% (inactive).
Consider `CCN(CC)CCCC(C)N(Cc1ccccc1)CC(O)c1ccc(Cl)cc1` (stereo not given), for which the growth is 109% (inactive) and 106% (inactive).
Still for that read-out and setting: as for `C/C(=N\NC(=O)c1ccncc1)c1ccccc1O`, the figure is 52.4% (inactive) and 63.1% (inactive).
Still for that read-out and setting: the value for `O=C(Nc1cccc(-n2ccc3c(NC(=O)c4ccccc4)nccc32)c1)c1ccc(Cl)c(C(F)(F)F)c1` was -38.9% (active) and 79.8% (inactive); that for `O=C1c2c(O)cc(O)cc2OC(c2ccc(O)c(O)c2)C1O` (stereo not given) was 108% (inactive).
Regarding `O=C1OC2(c3ccccc31)c1ccc(O)c(O)c1Oc1c2ccc(O)c1O`, the growth was 112% (inactive) and 117% (inactive).
Take `CCN(CC)CCNc1cc(-c2cccc(OC(F)(F)F)c2)nc2ccc(N3CCCC3)cc12`: the growth is -9.25% (active) and -32.5% (active) and 11% (inactive).
Turning to `CC1=C(/C=C/C(C)=C/C=C/C(C)=C/C=N/NC(=S)NC(=S)N/N=C/C=C(C)/C=C/C=C(C)/C=C/C2=C(C)CCCC2(C)C)C(C)(C)CCC1`, the growth is -24.4% (active) and -57.5% (active).
`CC(C)CNC(=O)c1ccccc1C(=O)NC1(C(=O)NCC(C)C)CCCC1`: the growth was 117% (inactive) and 115% (inactive).
In the case of `c1ccc2cc(C[n+]3ccn(Cc4ccc5ccccc5n4)c3)ccc2c1`, the growth is 8.97% (active) and 41.2% (inactive).
`O=C1c2ccccc2C(=O)c2c(NCCNCCO)ccc(NCCNCCO)c21`: the growth was -36.8% (active) and 31.2% (inactive) and 16.9% (inactive).
For the compound `CC(C)N=c1cc2n(-c3ccc(Cl)cc3)c3ccccc3nc-2cc1Nc1ccc(Cl)cc1`, the growth was 67.7% (inactive) and 72.8% (inactive) and 57.9% (inactive).
As for `CC(C)(O)Cn1cc(-c2ccc3nc(OC4CC4)ccc3c2)c2c(N)ncnc21`, the growth is 101% (inactive) and 71.5% (inactive).
As to `Cc1cc(C)c(N)c(Br)c1`, the growth was 110% (inactive) and 102% (inactive).
Same read-out and setting: as for `O[C@H](c1cc(C(F)(F)F)nc2c(C(F)(F)F)cccc12)[C@@H]1CCCCN1`, the figure is 94.4% (inactive) and 88.8% (inactive).
With `Clc1ccc(SSc2ccc(Cl)cc2)cc1`, the growth was 96.9% (inactive) and 103% (inactive).
For `COc1ccc(NC(=S)Nc2ccccn2)cc1`, the growth is 110% (inactive).
`Nc1cc(-c2cccc(OC(F)(F)F)c2)nc2ccc(N3CCCC3)cc12`: the growth was -57.4% (active) and 37.1% (inactive) and 52.9% (inactive).
Still for that read-out and setting: the value for `COc1ccc2cc3[n+](cc2c1OC)CCc1cc2c(cc1-3)OCO2` was 94% (inactive); that for `CC(C(=O)O)n1cc(C#N)c(=O)[nH]c1=O` (stereo not given) was 110% (inactive).
The same measure, in the same setting: the value for `CN(C)CCC(=O)c1ccc(Cl)cc1` was 107% (inactive) and 115% (inactive); that for `CN(C)c1ccc(C(Cc2ccc3ccccc3n2)Cc2ccc3ccccc3n2)cc1` was 74.9% (inactive) and 92.8% (inactive); that for `Cc1ccc(S(=O)(=O)Nc2ccc3cc([N+](=O)[O-])ccc3c2[N+](=O)[O-])cc1` was 89.7% (inactive) and 115% (inactive).
For `CC1CCCc2sc3nc(NNC(=O)c4cnccn4)n(-c4ccccc4)c(=O)c3c21` (stereo not given), the growth is 11.7% (inactive) and 27.4% (inactive).
Consider `CCN(CC)CCC(CNc1c2ccc([N+](=O)[O-])cc2nc2cc(OC)c(OC)cc12)c1ccccc1` (stereo not given), for which the growth is -84.8% (active).
`CNC(=O)c1ccc(C)c(-n2c(C)cc(OCc3ccc(F)cc3F)c(Br)c2=O)c1`: the growth is 104% (inactive) and 97.9% (inactive).
Regarding `O=C(Oc1cccc(OC(=O)c2ccccc2)c1)c1ccccc1`, the growth was 115% (inactive) and 100% (inactive).

The same experiment, now with this note: 30 µM.
Turning to `CNC(=O)c1cc(Oc2ccc(CC(=O)Nc3cc(C(C)(C)C)nn3C)cc2)ccn1`, the growth is 89.9% (inactive).
With `CC(C)(C)c1cc(NC(=O)Cc2ccc(-c3cnc4cc(-c5cnn(CCN6CCOCC6)c5)ccc4n3)cc2)no1`, the growth was 30.3% (inactive).

The experiment is the same for the next values; noted with them: 100 µM.
In the case of `CC#C[C@]1(O)CC[C@H]2[C@@H]3CCC4=CC(=O)CCC4=C3[C@@H](c3ccc4c(c3)OCO4)C[C@@]21C`, the growth is -52.3% (active).
`O=C(O)c1sccc1O`: the growth is 28.3% (inactive).
